Source: PubChem BioAssay (National Center for Advancing Translational Sciences (NCATS))
DT40 TDP1 no CPT: qHTS for Inhibitors of human tyrosyl-DNA phosphodiesterase 1 (TDP1): qHTS in cells in absence of CPT | DT40 Tdp1-/- hTDP1 cells, no CPT, ATP luminescence, 48 h | 420,000 tested, 15% active | Potency, µM (doses to about 46.2 µM), without a hit: at the top dose activity change, negative = growth inhibition, actives largely listed as inhibitors; also: potency is read from the fitted curve at half-maximal effect; % is scaled to controls: 0 for no effect and ±100 for the full control effect; nearly all actives have a fitted effect of over 55% in size
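Luminescent ATP content (CellTiter-Glo) served as the growth readout. Knockout chicken DT40 cells expressing human TDP1 were exposed to compounds without camptothecin for a minimum 48 hr at 37 °C.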
MCF10A rerep: DNA re-replication induction in MCF 10a cells. Potency, µM (top dose mostly 46.1 µM), without a hit: top-dose activity, positive = re-replication, usual class: activators. 350,000 tested, 2.9% active. MCF 10A DNA re-replication, Hoechst nuclear intensity, 48 h; also: potency is read from the fitted curve at half-maximal effect; % of control where 0% means no effect; nearly all actives have a fitted effect of over 50% in size
IL-1B inflam inh: inhibitors of inflammasome signaling (IL-1 beta secretion); activity change, % at 57.5 µM; 360,000 tested, 4.7% active; THP-1 LPS/ATP IL-1B secretion, AlphaLISA, 16 h; hits give low values; in the data active = activity change below about -50%; inconclusive = mostly about -30% to -49%; also: % is scaled to controls: 0 for no effect and ±100 for the full control effect
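THP-1 cells pretreated 1 hr with compounds (up to 57.5 uM final), then stimulated with LPS (250 ng/mL final) plus ATP (1.25 mM final); secreted IL-1B measured by AlphaLISA after 16 hr, decreased signal indicating inhibition.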
TDP1 cell CPT: growth inhibition of DT40 Tdp1-/-;hTDP1 cells with camptothecin (screen for TDP1 inhibitors). chicken DT40 Tdp1-/-;hTDP1 cells + 20 nM CPT, ATP luminescence, 48 h. Potency, µM (top dose mostly 46.2 µM), for inactives: at the highest dose activity change, negative = growth inhibition, hits mostly inhibitors. 420,000 tested, 12% active. AID 686979; also: potency is read from the fitted curve at half-maximal effect; % is scaled to controls: 0 for no effect and ±100 for the full control effect; nearly all actives have a fitted effect of over 55% in size
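Cell growth measured by CellTiter-Glo luminescence after a minimum 48 h, 37 C compound exposure with 20 nM CPT in Tdp1-knockout DT40 cells stably expressing hTDP1, seeded 400/well; qHTS titration format.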
BCR signal inh: chronic active BCR signaling inhibition; Potency, µM (series often up to 46.1 µM), inactives show at the highest dose activity change, negative = inhibition, most hits filed as inhibitors; AID 493014; ABC-DLBCL IkBa-CBG/CBR reporter, luminescence ratio, 4 h; 340,000 tested, 0.05% active; active = well fitted inhibition curve with a large enough effect in the signal ratio, with a control signal flat, not every such curve was filed as active; inconclusive = small, poorly fitted or top-dose-only effect, or effect the other way, or a change in a side signal; the % refers to the signal ratio;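 also: potency is read from the fitted curve at half-maximal effect; plate controls were basal doxycycline-induced cells for no effect and cells given 10 µM MG132 for full effect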
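TMD8 human ABC-DLBCL cells with doxycycline-inducible IκBα–green luciferase fusion and unfused red luciferase, in 0.5% FBS medium; compounds up to 46 uM, 4 h at 37C. Green/red luminescence ratio, filter-overlap corrected, fitted to concentration-response curves.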
SW480 rerep: DNA re-replication induction in SW480 cells | SW480 DNA re-replication, Hoechst DNA content imaging, 48 h | Potency, µM (series often up to 46.1 µM), for the others: top-dose re-replication activation, hits mostly activators | 340,000 tested, 1.8% active | AID 624297; also: potency is read from the fitted curve at half-maximal effect; % of control where 0% means no effect; nearly all actives have a fitted effect of over 55% in size
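Treated cells incubate 48 hr (37 C, 5% CO2), are stained 40 min with Hoechst, and nuclear fluorescence is enumerated; a rise in nuclei with high DNA signal marks re-replication.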
* hit, by the source's call; [ ] = remark or other dose. A selection: hits, their analogues and other compounds. The true share with any hit is near 19%. Unless noted, calls follow the shape of the dose curve; as a rule, active = well fitted curve in the direction sought with a large enough effect; inconclusive = small, poorly fitted or top-dose-only effect, or another doubt; inactive = no such curve, though single readings can be large; an effect the other way counts as inactive or inconclusive.

What do the screens show for `CCNc1ncc2nc(C)c(=O)n(C)c2n1`?
DT40 TDP1 no CPT: -1.4%; TDP1 cell CPT: -1.1%

What do the screens show for `COc1ccc(C)cc1N(C(=O)c1ccc(F)cc1)c1nc2ccccc2s1`?
DT40 TDP1 no CPT: 16.4µM*; MCF10A rerep: -1.7%; IL-1B inflam inh: -15.5; TDP1 cell CPT: inconclusive; BCR signal inh: 8.4%; SW480 rerep: 11.1%

How did CCCn1c(=O)[nH]c(=O)c2c1nc(-c1ccc(C#N)cc1)n2CCOC do in these assays?
DT40 TDP1 no CPT: -16.5%; MCF10A rerep: -14.8%; IL-1B inflam inh: 2.5; TDP1 cell CPT: 6.0%; BCR signal inh: 6.4%; SW480 rerep: -22.0%

What do the screens show for `O=C(COC(=O)C1CC1)Nc1ccc(S(=O)(=O)N2CCOCC2)cc1`?
DT40 TDP1 no CPT: -16.6%; MCF10A rerep: 6.3%; IL-1B inflam inh: -9.0; TDP1 cell CPT: -10.0%; BCR signal inh: 2.9%; SW480 rerep: -1.4%

How did Cc1c(C(=O)N2CCCc3ccccc32)oc2ccc(S(=O)(=O)N3CCOCC3)cc12 do in these assays?
DT40 TDP1 no CPT: 11.2µM*; MCF10A rerep: inconclusive; IL-1B inflam inh: -15.9; TDP1 cell CPT: 14.1µM*; BCR signal inh: -0.8%; SW480 rerep: inconclusive

What do the screens show for `CC(C)NC(=S)N/N=C1\CCCCc2ccccc21`?
DT40 TDP1 no CPT: 20.6µM*; MCF10A rerep: 23.4%; IL-1B inflam inh: 12.0; TDP1 cell CPT: inconclusive; BCR signal inh: -29.9%; SW480 rerep: 4.5%

How did O=C(c1ccc(Cl)c(S(=O)(=O)NCc2cccnc2)c1)N1CCCC1 do in these assays?
DT40 TDP1 no CPT: 2.91µM*; MCF10A rerep: 7.7%; IL-1B inflam inh: -5.8; TDP1 cell CPT: inconclusive; BCR signal inh: inconclusive; SW480 rerep: 0.8%

How did Cc1ccc(S(=O)(=O)N(C)C)cc1NC(=O)C(C)OC(=O)C1CCC1 (configuration not stated) do in these assays?
DT40 TDP1 no CPT: 13.1%; MCF10A rerep: -2.7%; IL-1B inflam inh: 1.3; TDP1 cell CPT: 0.9%; BCR signal inh: -0.6%; SW480 rerep: 26.7%

What do the screens show for `Cc1ccc(SCc2cc(=O)[nH]c(/N=C(\N)Nc3ccccc3Sc3ccccc3)n2)cc1`?
DT40 TDP1 no CPT: 29.1µM*; MCF10A rerep: 1.8%; IL-1B inflam inh: 25.5; TDP1 cell CPT: inconclusive; BCR signal inh: inconclusive; SW480 rerep: 1.2%

What do the screens show for `Cc1ccc(NC(=O)Cn2cnc3sc(C(=O)NCc4ccco4)c(C)c3c2=O)cc1Cl`?
DT40 TDP1 no CPT: inconclusive; MCF10A rerep: inconclusive; IL-1B inflam inh: -2.7; TDP1 cell CPT: inconclusive; BCR signal inh: inconclusive; SW480 rerep: 11.1%

How did CCOC(=O)C1(CCCc2ccccc2)CCN(CC(O)CO)CC1 (configuration not stated) do in these assays?
DT40 TDP1 no CPT: inconclusive; MCF10A rerep: -9.3%; IL-1B inflam inh: 0.0; TDP1 cell CPT: -9.4%; BCR signal inh: inconclusive; SW480 rerep: inconclusive

Results for COc1ccc(C(=O)c2ccc(Br)cc2)c(OC)c1OC ?
DT40 TDP1 no CPT: -24.7%; MCF10A rerep: 6.7%; IL-1B inflam inh: -9.4; TDP1 cell CPT: -6.3%; SW480 rerep: inconclusive

Results for Cc1ccc(C(=O)/C=C/c2ccccc2)o1 ?
DT40 TDP1 no CPT: 14.6µM*; MCF10A rerep: inconclusive; IL-1B inflam inh: inconclusive; TDP1 cell CPT: inconclusive; BCR signal inh: inconclusive; SW480 rerep: 5.4%

How did Cc1ccc(NC2=C(c3ccc(C(F)(F)F)cc3)C(=O)c3ccccc32)cc1C do in these assays?
DT40 TDP1 no CPT: inconclusive; TDP1 cell CPT: 20.6µM*

What do the screens show for `COc1cc(C2C(C#N)=C(N)Oc3c2ccc2ccccc32)ccc1OCC(=O)Nc1cccc(C)c1` (configuration not stated)?
DT40 TDP1 no CPT: 16.4µM*; MCF10A rerep: 0.3%; IL-1B inflam inh: -0.4; TDP1 cell CPT: inconclusive; BCR signal inh: inconclusive; SW480 rerep: 5.0%

Results for CC(=O)c1c(C)[nH]c(C(=O)OCC(=O)C(C)(C)C)c1C ?
DT40 TDP1 no CPT: -5.4%; MCF10A rerep: -2.7%; IL-1B inflam inh: 22.4; TDP1 cell CPT: -14.4%; BCR signal inh: 0.1%; SW480 rerep: -10.6%

What do the screens show for `CC1=CC2C(C(O)CC3(C)C2CC(C)C32OCOC23COCO3)C2(C)C/C(=C\O)C(=O)C=C12` (configuration not stated)?
DT40 TDP1 no CPT: 2.59µM*; MCF10A rerep: 4.61µM*; IL-1B inflam inh: -103.5*; TDP1 cell CPT: 1.64µM*; SW480 rerep: 14.6µM*

How did O=C(OC1CC2CC1[C@H]1CCCCN1C2=O)N1CCN(c2ccccc2)CC1 (some centres not stated) do in these assays?
DT40 TDP1 no CPT: inconclusive; IL-1B inflam inh: 31.3; TDP1 cell CPT: 1.8%

How did Cc1nn(-c2ccccc2)c2sc(C(=O)N3CCCCC3)cc12 do in these assays?
DT40 TDP1 no CPT: inconclusive; MCF10A rerep: 41.0%; IL-1B inflam inh: -16.1; TDP1 cell CPT: inconclusive; SW480 rerep: 3.4%

How did O=[N+]([O-])c1ccc(N2CCN(S(=O)(=O)c3ccccc3)CC2)cc1 do in these assays?
DT40 TDP1 no CPT: inconclusive; MCF10A rerep: inconclusive; IL-1B inflam inh: -0.7; TDP1 cell CPT: inconclusive; BCR signal inh: 0.3%; SW480 rerep: -1.2%

What do the screens show for `CSc1ccc(/C=C/C(=O)N2CCCN(C)CC2)cc1`?
DT40 TDP1 no CPT: -12.9%; MCF10A rerep: 0.0%[9.22 µM]; IL-1B inflam inh: -9.0; TDP1 cell CPT: 4.2%; BCR signal inh: -0.1%; SW480 rerep: -64.7%

How did Cc1cccc(N2CCN(C(=O)c3c(C)oc4ncnc(N5CCCCC5)c34)CC2)c1C do in these assays?
DT40 TDP1 no CPT: 8.2µM*; TDP1 cell CPT: 16.4µM*

How did CCOc1cc(C2CC(=O)Nc3cc(C)c(C)cc32)ccc1O (configuration not stated) do in these assays?
DT40 TDP1 no CPT: inconclusive; MCF10A rerep: 21.0%; IL-1B inflam inh: -3.3; TDP1 cell CPT: inconclusive; BCR signal inh: inconclusive; SW480 rerep: -3.9%

Results for Cc1ccc(-n2nc(C(=O)N(C)c3ccccc3Cl)c3c4ccccc4n(C)c3c2=O)cc1 ?
DT40 TDP1 no CPT: 13µM*; TDP1 cell CPT: 18.4µM*

How did COc1ccc2c(c1OC)C(=O)N1c3ccccc3C(=O)OC21 (configuration not stated) do in these assays?
DT40 TDP1 no CPT: 3.2%[9.04 µM]; TDP1 cell CPT: -3.7%[9.04 µM]
